{"source": "PubChem BioAssay AID1645882", "about": "(National Center for Advancing Translational Sciences (NCATS), 2021)", "note": "Hit rate of the full screen: of about 16,000 compounds, about 120 (0.75%) were called active. About 4% were inconclusive and are not listed. Calls follow the shape of the dose curve; as a rule, active = well fitted inhibition curve with a large enough effect; inconclusive = small, poorly fitted or top-dose-only effect; inactive = no such curve, though single readings can be large or run the other way. Shown is part of a subset that was picked to be rich in actives. Entries that show only a call come without a potency. Some compounds were tested as several samples or in several runs, with calls that do not always agree. Potency is read from the fitted curve at half-maximal effect.", "data": [{"target": "Rap guanine nucleotide exchange factor 3 (Homo sapiens) (UniProt O95398)", "sequence (O95398 whole entry, looked up)": "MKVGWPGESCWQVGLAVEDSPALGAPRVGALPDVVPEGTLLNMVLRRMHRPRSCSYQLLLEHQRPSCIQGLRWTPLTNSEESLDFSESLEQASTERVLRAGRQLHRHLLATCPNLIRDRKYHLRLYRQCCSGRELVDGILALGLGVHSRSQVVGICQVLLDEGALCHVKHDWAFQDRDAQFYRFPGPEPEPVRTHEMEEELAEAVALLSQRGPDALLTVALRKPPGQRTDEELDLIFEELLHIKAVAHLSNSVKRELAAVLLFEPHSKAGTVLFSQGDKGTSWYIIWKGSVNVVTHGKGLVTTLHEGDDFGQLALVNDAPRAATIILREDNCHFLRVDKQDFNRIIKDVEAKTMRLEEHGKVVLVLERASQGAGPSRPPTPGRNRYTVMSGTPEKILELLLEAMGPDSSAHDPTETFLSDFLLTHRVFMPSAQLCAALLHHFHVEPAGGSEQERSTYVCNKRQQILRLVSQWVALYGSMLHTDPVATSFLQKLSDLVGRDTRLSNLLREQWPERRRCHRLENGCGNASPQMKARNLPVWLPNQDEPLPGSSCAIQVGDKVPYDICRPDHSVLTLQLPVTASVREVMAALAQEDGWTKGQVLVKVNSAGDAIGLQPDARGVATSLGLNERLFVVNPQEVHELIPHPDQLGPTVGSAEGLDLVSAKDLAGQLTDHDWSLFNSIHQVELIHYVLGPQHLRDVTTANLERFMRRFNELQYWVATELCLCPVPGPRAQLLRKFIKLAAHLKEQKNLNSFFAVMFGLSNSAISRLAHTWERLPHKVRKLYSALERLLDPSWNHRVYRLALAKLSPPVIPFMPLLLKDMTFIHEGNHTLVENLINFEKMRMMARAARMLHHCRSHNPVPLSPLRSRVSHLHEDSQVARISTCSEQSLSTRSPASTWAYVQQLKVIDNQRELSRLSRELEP", "test": "Validation qHTS for antagonist of cAMP-regulated guanine nucleotide exchange factor 3 (EPAC1); also: nearly all actives have a fitted effect of over 75% in size", "settings": "EPAC1 Rap1B-BODIPY-GDP exchange, fluorescence; series mostly up to 150 µM", "source_text": "Assay Provider (PI): Xiaodong Cheng Ph.D.\nThe University of Texas Medical Branch, […], TX\nIn multi-cellular eukaryotic organisms, the effects of cAMP are transduced by two ubiquitously-expressed intracellular cAMP receptors, the classic protein kinase A/cAMP-dependent protein kinase (PKA/cAPK) and the more recently discovered exchange protein directly activated by cAMP/cAMP-regulated guanine nucleotide exchange factor (EPAC/cAMP-GEF). Both PKA and EPAC are ubiquitously expressed in all tissues, and an increase in intracellular cAMP levels will lead to the activation of both PKA and EPAC. Therefore, careful dissections of the individual role and relative contribution of EPAC and PKA within the overall cAMP signaling in various model systems are critical for further elucidating the mechanism of cAMP signaling. To date no EPAC-specific antagonists and agonist, as well as isoform-specific agonists have been reported, and developing EPAC-specific pharmacological probes to determine the physiological functions that EPAC play in the overall cAMP-mediated signaling remains a major challenge within the research field. Furthermore, identified regulators of EPAC may lead to new mechanism-based therapeutic strategies specifically targeting the EPAC / cAMP-signaling components as EPAC has been implicated to play important roles in major human pathological conditions such as diabetes, heart disease, and cancer.\nThis qHTS will be used to screen the Molecular Libraries Small Molecule Repository (MLSMR) as a concentration-titration series using the NCGC unique quantitative screening (qHTS) platform to find activators for EPAC1. In addition, this assay will also be used as a counterscreen for the EPAC2 qHTS. This fluorescent based assay is developed and validated for EPAC1 that measures exchange using EPAC effector Rap1 complex with BODIPY-GDP, a GDP analog with a tethered fluorophores. Activators are identified by monitoring the change in fluorescence signal as the exchanged free BODIPY-GDP has a reduced fluorescence compared to Rap1-bound BODIPY-GDP. Increase in signal (activation) is the desired outcome for the EPAC1 agonist while no activity in this assay is desired for the EPAC2 agonist counterscreen.\n[1] de Rooij, J., Zwartkruis, F. J., Verheijen, M. H., Cool, R. H., Nijman, S. M., Wittinghofer, A., and Bos, J.L. (1998) Nature 396, 474-477.\nBriefly, three uL of reagents (100 nM EPAC1, 250 nM RAP1B-BODIPY-GDP, 50 uM GDP) were dispensed into a 1536-well Greiner black solid-bottom medium binding assay plate. Controls and test compounds (23 nL) were transferred to the plate via a Kalypsys pin tool equipped with a 1536-pin array. The plates were centrifuged at 1,000 rpm for 15 seconds followed by 5 minute incubation at room temperature. The assay plates were read at 5 minute intervals for 30 minutes in the ViewLux plate reader using 480nm excitation and 540nm emission filters. The results were normalized to the […] positive control ATA and DMSO.", "values": [{"molecule": "CN(C)CCc1c[nH]c2cccc(O)c12", "Potency": "inactive"}, {"molecule": "Nc1ccccc1C(=O)O", "Potency": "inactive"}, {"molecule": "CCC(C)C(=O)c1c(O)c(C)c2oc3c(C)c(O)c(C(=O)C(C)CC)c(O)c3c2c1O", "note": "(stereo not given)", "Potency": "inactive"}, {"molecule": "COc1cc2c(cc1OC)[C@@H]1C(=O)c3ccc4oc(C(C)C)cc4c3OC1CO2", "note": "(stereo not given in full)", "Potency": "inactive"}, {"molecule": "CC[C@]1(O)CC(O[C@@H]2CC(N(C)C)C(O)C(C)O2)c2c(cc3c(c2O)C(=O)c2c(O)cccc2C3=O)C1C(=O)OC", "note": "(stereo not given in full)", "Potency": "inactive"}, {"molecule": "COC(=O)/C(C)=C\\CC12OC(C)(C)C3CC(C=C4C(=O)c5c(OC)c6c(c(CC=C(C)C)c5OC431)OC(C)(CCC=C(C)C)C=C6)C2=O", "note": "(stereo not given)", "Potency": "inactive"}, {"molecule": "N#CC(C#N)=Cc1ccc(O)c(O)c1", "Potency": "inactive"}, {"molecule": "CC1Cc2ccccc2CN1", "note": "(stereo not given)", "Potency": "inactive"}, {"molecule": "N#C/C(=C\\c1ccc(O)c(O)c1)C(N)=S", "Potency": "89.1 µM (active)"}, {"molecule": "CN[C@H]1C[C@@H](N)[C@H](O)[C@@H](O[C@@H]2O[C@H](CO)[C@H](O)[C@@H]3OC4(O[C@H]23)O[C@H](C(N)CO)[C@H](O)[C@H](O)[C@H]4O)[C@@H]1O", "note": "(stereo not given in full)", "Potency": "inactive"}, {"molecule": "O=c1oc2ccccc2c(O)c1Cc1c(O)c2ccccc2oc1=O", "Potency": "inactive"}, {"molecule": "CC(C)(C)c1cc(O)ccc1O", "Potency": "inactive"}, {"molecule": "O=S(=O)(O)C(F)(F)C(F)(F)C(F)(F)C(F)(F)C(F)(F)C(F)(F)C(F)(F)C(F)(F)F", "Potency": "35.5 µM (active)"}, {"molecule": "O=S(=O)(O)C(F)(F)C(F)(F)C(F)(F)C(F)(F)F", "Potency": "inactive"}, {"molecule": "CC(=O)Oc1c2c(c(CC=C(C)C)c3c1C(=O)C1=CC4CC5C(C)(C)OC(C/C=C(\\C)C(=O)O)(C4=O)[C@]15O3)OC(C)(CCC=C(C)C)C=C2", "note": "(stereo not given in full)", "Potency": "44.7 µM (active)"}, {"molecule": "O=CN1CC2CC(C1)c1cccc(=O)n1C2", "note": "(stereo not given)", "Potency": "inactive"}, {"molecule": "CCOC(=O)[C@]12Cc3cc(OC)ccc3[C@H]1N(Cc1ccccc1)C(=O)c1cc(F)c(F)cc12", "Potency": "inactive"}, {"molecule": "N#CN", "Potency": "inactive"}, {"molecule": "CNc1ccccc1C(=O)O", "Potency": "inactive"}, {"molecule": "CC(C)=CCCC1(C)C=Cc2c(O)c3c(c(CC=C(C)C)c2O1)OC12C(=CC4CC1C(C)(C)OC2(C/C=C(/C)C(=O)O)C4=O)C3=O", "note": "(stereo not given)", "Potency": "50.1 µM (active)"}, {"molecule": "CC(=O)O.CC(=O)O.[Cd]", "Potency": "inactive"}, {"molecule": "Oc1cc2c(cc1O)[C@H]1c3ccccc3CN[C@H]1CC2", "Potency": "inactive"}, {"molecule": "CCOC(=O)C1(c2ccccc2)CCCN(C)CC1", "note": "(stereo not given)", "Potency": "inactive"}, {"molecule": "CCc1cccc(C)c1N(C(=O)CCl)C(C)COC", "note": "(stereo not given)", "Potency": "inactive"}, {"molecule": "C[N+](C)(C)CCOC(=O)C(O)(c1ccccc1)c1ccccc1", "Potency": "inactive"}, {"molecule": "COP(=S)(OC)Oc1ccc(S(N)(=O)=O)cc1", "Potency": "inactive"}, {"molecule": "CC(C)C1C(=O)N2CCC[C@H]2[C@]2(O)O[C@](NC(=O)[C@@H]3C=C4c5cccc6[nH]cc(c56)C[C@H]4N(C)C3)(C(C)C)C(=O)N12", "note": "(stereo not given in full)", "Potency": "inactive"}, {"molecule": "Cn1cccc1-c1cccnc1", "Potency": "inactive"}, {"molecule": "CN(C)C1C(=O)C(C(N)=O)=C(O)[C@@]2(O)C(=O)C3=C(O)c4c(O)cccc4[C@](C)(O)C3C(O)C12", "note": "(stereo not given in full)", "Potency": "inactive"}, {"molecule": "COc1cc(CC(C)N)cc(OC)c1OC", "note": "(stereo not given)", "Potency": "inactive"}, {"molecule": "NC(=O)[C@H](Cc1ccccc1)NC(=O)[C@H](Cc1c[nH]c2ccccc12)NC(=O)[C@@H]1CCCN1C(=O)[C@@H](N)Cc1ccc(O)cc1", "activity change, negative = inhibition": "5.24% [at 15.3 µM] (inactive)"}, {"molecule": "O=C1C(I)=CC(=C(c2cc(I)c(O)c(I)c2)c2ccccc2C(=O)O)C=C1I", "Potency": "39.8 µM (active)"}, {"molecule": "CC(C)=CCCC1(C)C=Cc2c(O)c3c(c(CC=C(C)C)c2O1)OC12C(=CC4CC1C(C)(C)OC2(C/C=C(/C)C(=O)O)C4O)C3=O", "note": "(stereo not given)", "Potency": "63.1 µM (active)"}, {"molecule": "CC(Cc1ccc2c(c1)OCO2)NO", "note": "(stereo not given)", "Potency": "inactive"}, {"molecule": "O=c1ccc2cc(OC3OC(CO)C(O)C(O)C3O)c(O)cc2o1", "note": "(stereo not given)", "Potency": "inactive"}, {"molecule": "O[C@@H]1CCCC[C@@H]1N1CCC(c2ccccc2)CC1", "Potency": "inactive"}, {"molecule": "Cl.Cl.Cl.Cl.Cl.Cl.N.N.N.N.NNNNN.NNNNN.O.O.[Ru].[Ru].[Ru]", "Potency": "89.1 µM (active)"}, {"molecule": "O=c1oc2ccccc2c(O)c1C(c1ccccc1O)c1c(O)c2ccccc2oc1=O", "Potency": "inactive"}, {"molecule": "CC(CC(C#N)(c1ccccc1)c1ccccc1)N(C)C", "note": "(stereo not given)", "Potency": "inactive"}, {"molecule": "O=[N+]([O-])c1ccc(F)c([N+](=O)[O-])c1", "Potency": "inactive"}, {"molecule": "N#C/C(=C/c1ccc(O)c(O)c1)C(N)=S", "Potency": "inactive"}, {"molecule": "CCOCN(C(=O)CCl)c1c(C)cccc1CC", "Potency": "inactive"}, {"molecule": "CC(C)CCCC1(C)C=Cc2c(O)c3c(c(CCC(C)C)c2O1)OC12C(CC4CC1C(C)(C)OC2(CCC(C)C(=O)O)C4O)C3=O", "note": "(stereo not given)", "Potency": "70.8 µM (active)"}, {"molecule": "C[C@@]12CCC(O)C[C@H]1CCC1C2CC[C@]2(C)C(=O)CCC12", "note": "(stereo not given in full)", "Potency": "inactive"}, {"molecule": "CC(C)C[C@H]1C(=O)N2CCC[C@H]2[C@]2(O)O[C@](NC(=O)[C@@H]3C[C@@H]4c5cccc6[nH]cc(c56)C[C@H]4N(C)C3)(C(C)C)C(=O)N12", "Potency": "inactive"}, {"molecule": "O=[N+]([O-])c1cc(O)c(O)c([N+](=O)[O-])c1", "Potency": "79.4 µM (active) and inactive"}, {"molecule": "O=c1oc2ccccc2c(O)c1C(CC(O)c1ccc(-c2ccc(Br)cc2)cc1)c1ccccc1", "note": "(stereo not given)", "Potency": "100 µM (active)"}, {"molecule": "O=[N+]([O-])c1cc(I)c(O)c(I)c1", "Potency": "inactive"}, {"molecule": "CN(CCC(N)CC(=O)NC1C=CC(n2ccc(N)nc2=O)OC1C(=O)O)C(=N)N", "note": "(stereo not given)", "Potency": "inactive"}, {"molecule": "CCC(=O)O[C@H]1[C@@H](N2CCCCC2)C[C@H]2[C@@H]3CC[C@H]4C[C@H](OC(C)=O)[C@@H](N5CCCCC5)C[C@]4(C)[C@H]3CC[C@@]21C", "Potency": "inactive"}, {"molecule": "O=C1OC(c2ccc(O)c(S(=O)(=O)O)c2)(c2ccc(O)c(S(=O)(=O)O)c2)c2c(Br)c(Br)c(Br)c(Br)c21", "Potency": "14.1 µM (active)"}, {"molecule": "O=C(Oc1ccccc1)N1CCC2(CC1)CCN(C(c1ccccc1)c1ccccc1)CC2", "Potency": "inactive"}, {"molecule": "CC(=O)OC1CC(OC(C)=O)[C@]2(C)C(CC(OC(C)=O)[C@]3(C)C2CC[C@@]2(C)C(c4ccoc4)C[C@H]4O[C@]432)C1(C)C", "note": "(stereo not given in full)", "Potency": "inactive"}, {"molecule": "ClCCN(CCCl)/C(=C\\c1ccccc1)c1ccnc2ccccc12", "Potency": "inactive"}, {"molecule": "O=C1C(Cl)=C(Cl)C(=O)C(Cl)=C1Cl", "Potency": "39.8 µM (active)"}, {"molecule": "O=C1CC[C@@]2(O)C3Cc4ccc(O)c5c4C2(CCN3CC2CC2)[C@H]1O5", "note": "(stereo not given in full)", "Potency": "inactive"}, {"molecule": "O=S(=O)(O)c1cc(O)ccc1O", "Potency": "inactive"}, {"molecule": "O=[N+]([O-])c1ccc(O)c([N+](=O)[O-])c1", "Potency": "inactive"}, {"molecule": "COc1c2c(c(CC=C(C)C)c3oc(=O)c(-c4ccc(O)cc4)c(O)c13)OC(C)(C)C=C2", "Potency": "inactive"}, {"molecule": "O=C(N[C@H]1N=C(c2ccccc2F)c2cccc3c2N(CC3)C1=O)c1cc2ccccc2[nH]1", "Potency": "inactive"}]}]}
